# High-throughput results deposited in PubChem BioAssay by National Center for Advancing Translational Sciences (NCATS).
# Most compounds without a hit are left out; they make up all but 18% or so of the library.
# TDP1 block: qHTS Assay for Inhibitors of Tyrosyl-DNA Phosphodiesterase (TDP1) | Tyrosyl-DNA phosphodiesterase 1 (Homo sapiens), Q9NUW8 | recombinant TDP1, AlphaScreen DNA substrate cleavage | Potency, µM (highest dose often 130 µM), for the others: top-dose activity change, negative = inhibition, most hits filed as inhibitors | hit rate 0.28% among 350,000 | AID 485290, 2010; note: potency is the fitted concentration of half-maximal effect; % is set by controls: 0 for no effect and ±100 for the full control effect; nearly all actives have a fitted effect of over 40% in size
# Target sequence (Q9NUW8 whole entry, looked up): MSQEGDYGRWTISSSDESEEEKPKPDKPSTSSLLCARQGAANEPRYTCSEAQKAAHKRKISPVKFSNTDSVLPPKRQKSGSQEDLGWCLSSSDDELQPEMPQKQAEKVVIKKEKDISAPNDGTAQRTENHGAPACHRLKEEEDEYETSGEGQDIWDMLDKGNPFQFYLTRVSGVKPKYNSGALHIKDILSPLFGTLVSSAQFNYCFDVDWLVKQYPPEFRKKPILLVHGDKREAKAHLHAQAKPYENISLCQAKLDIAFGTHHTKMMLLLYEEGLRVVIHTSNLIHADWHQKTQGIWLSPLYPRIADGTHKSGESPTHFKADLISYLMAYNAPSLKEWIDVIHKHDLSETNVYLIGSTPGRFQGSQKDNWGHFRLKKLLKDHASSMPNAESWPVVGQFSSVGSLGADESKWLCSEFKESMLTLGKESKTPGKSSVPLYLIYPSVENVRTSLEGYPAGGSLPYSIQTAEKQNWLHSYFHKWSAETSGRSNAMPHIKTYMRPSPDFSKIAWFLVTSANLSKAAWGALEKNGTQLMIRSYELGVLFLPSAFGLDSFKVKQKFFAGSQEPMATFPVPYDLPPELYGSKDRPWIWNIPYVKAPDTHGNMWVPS
#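 AlphaScreen read-out: signal falls as enzyme removes the 3' tyrosine-FITC from a 5'-biotinylated DNA oligo (15 nM, 5 min, RT). Enzyme was E. coli-made recombinant Tdp1 at 1 nM, exposed to compound for 15 min beforehand; beads 10 ug/ml, 10 min.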
# HepG2 viability: qHTS for Inhibitors of TGF-b: Cytotox Counterscreen; Potency, µM (series often up to 46.1 µM), inactives show at the highest dose activity change, negative = cytotoxicity, usual class: cytotoxic; HepG2 CAGA-GFP viability, ATP luminescence, 18 h; hit rate 0.76% among 410,000; note: potency is the fitted concentration of half-maximal effect
#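 CellTiter-Glo luminescence gave cytotoxicity after 18 hours at 37 degrees C. The cells were HepG2 CAGA-GFP in 1% FBS DMEM, stimulated with 500 pg/mL TGF-beta after compound addition. %Activity was normalised to no-cell wells (complete cell-killing) and DMSO (no toxicity), and curves were fitted and classified.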
# IL1B secr inh: qHTS for Inhibitors of Inflammasome Signaling: IL-1-beta AlphaLISA Primary Screen; activity change, % at 57.5 µM; THP-1 LPS/ATP IL-1B secretion, AlphaLISA, 16 h; hits give low values; hit rate 4.7% among 360,000; in the data active = activity change below about -50%; inconclusive = mostly about -30% to -49%; note: % is set by controls: 0 for no effect and ±100 for the full control effect
#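 Secreted IL-1B measured by AlphaLISA bead assay after 16 h compound exposure of THP-1 cells; compounds (final up to 57.5 uM) added 1 h before LPS (250 ng/mL) and ATP (1.25 mM) stimulation; lower signal means less secretion.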
# TGFb SMAD3 inh: qHTS for Inhibitors of TGF-b; HepG2 CAGA-GFP TGF-b/SMAD3 reporter, GFP fluorescence, 18 h; TGF-beta stimulated, 500 pg/mL final; Potency, µM (series often up to 46.1 µM), without a hit: at the highest dose activity, negative = inhibition, hits mostly inhibitors; AID 588855, 2011; hit rate 1.2% among 410,000; note: potency is the fitted concentration of half-maximal effect; % is set by controls: 0 for no effect and ±100 for the full control effect; nearly all actives have a fitted effect of over 65% in size
#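 Read-out: total well GFP (ex488/em500-530) summed from mean per-cell fluorescence. Cells: HEPG2 CAGA-GFP, 1% FBS DMEM, 18 h at 37 degrees C with 500 pg/mL final TGF-beta. Unstimulated wells served as the full-inhibition control; stimulated DMSO wells = 0%.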
# TDP1 cell CPT: qHTS for Inhibitors of human tyrosyl-DNA phosphodiesterase 1 (TDP1): qHTS in cells in presence of CPT | chicken DT40 Tdp1-/-;hTDP1 cells + 20 nM CPT, ATP luminescence, 48 h | Potency, µM (top dose mostly 46.2 µM), for the others: top-dose activity change, negative = growth inhibition, actives largely listed as inhibitors | hit rate 12% among 420,000 | AID 686979, 2013; note: potency is the fitted concentration of half-maximal effect; % is set by controls: 0 for no effect and ±100 for the full control effect; nearly all actives have a fitted effect of over 55% in size
#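 Chicken DT40 Tdp1-/- cells complemented with human TDP1, 400 cells/well, exposed to compounds plus 20 nM camptothecin for at least 48 h at 37 C; viability read as ATP content by CellTiter-Glo luminescence.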
# DT40 TDP1 no CPT: qHTS for Inhibitors of human tyrosyl-DNA phosphodiesterase 1 (TDP1): qHTS in cells in absence of CPT. DT40 Tdp1-/- hTDP1 cells, no CPT, ATP luminescence, 48 h. hit rate 15% among 420,000. AID 686978, 2013. Potency, µM (highest dose often 46.2 µM), for inactives: at the top dose activity change, negative = growth inhibition, actives largely listed as inhibitors; note: potency is the fitted concentration of half-maximal effect; % is set by controls: 0 for no effect and ±100 for the full control effect; nearly all actives have a fitted effect of over 55% in size
#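 No-CPT arm: Tdp1-/-;hTDP1 DT40 cells (400/well) plus compounds, incubated ≥48 hr at 37 °C. Readout CellTiter-Glo luminescence.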
# * hit, by the source's call; ? = inconclusive; · = no result shown; [ ] = remark or other dose. Unless noted, calls come from the whole dose curve; as a rule, active = well fitted curve in the direction sought with a large enough effect; inconclusive = small, poorly fitted or top-dose-only effect, or another doubt; inactive = no such curve, though single readings can be large; an effect the other way counts as inactive or inconclusive.
SMILES,TDP1 block,HepG2 viability,IL1B secr inh,TGFb SMAD3 inh,TDP1 cell CPT,DT40 TDP1 no CPT
CCc1ccc(-c2nc(CSCC(=O)NCc3ccco3)c(C)o2)cc1,0.0%,-18.6%,-7.2,?,?,?
COc1cc2c(cc1OC)C(C)N(C(=O)c1cc3c(=O)oc4ccc(C)cc4c3s1)CC2 (configuration not stated),0.0%,-2.4%,-10.7,11.6%,13µM*,14.6µM*
CCC(=O)Nc1nn(CC(C)C)c2nc3ccc(C)cc3cc12,·,-29.6%,-7.4,-9.0%,-20.2%,1.0%
CNS(=O)(=O)c1ccc(NC(=O)c2ccoc2C)cc1,0.0%,0.8%,-7.7,12.5%,-2.5%,-25.8%
Cc1cc(C(=O)N2CCCc3ccccc32)ccc1[N+](=O)[O-],·,-11.3%,-9.6,1.3%,-5.2%,-24.3%
Cc1ccnc(NC(=O)c2oc3ccccc3c2C)c1,·,-22.3%,53.9,0.4%,?,?
Cc1ccc[n+](-c2[nH]c(=O)sc2/C=N/N=C(\[O-])c2cccnc2)c1,50.1µM*,3.0%,9.0,12.9%,8.3%,-2.6%
CCOC(=O)c1cc(-c2ccc(Cl)cc2)nc2c1c(C)nn2CCC#N,-1.5%,-37.8%,?,0.0%,?,?
Cc1c(NC(=O)c2ccc(C(C)(C)C)cc2)cccc1[N+](=O)[O-],1.1%,-7.8%,-51.7*,-1.4%,16.4µM*,20.6µM*
Cc1cccc(C)c1OCC(=O)N(Cc1ccco1)C1CCS(=O)(=O)C1 (configuration not stated),·,-11.8%,-16.2,-4.8%,-10.3%,-7.7%
COc1cccc(NC(=O)CCN2CCC(C(N)=O)CC2)c1,0.0%,-9.0%,-17.2,-6.2%,2.5%,1.3%
COC(=O)c1c(-c2cccs2)csc1NC(=O)c1cccnc1,-2.0%,-5.7%,-65.3*,39.2%,16.4µM*,14.6µM*
CCCCN(C(=O)c1ccccc1Br)C(c1ccc(OC)cc1)c1nc2ccccc2[nH]1 (configuration not stated),·,-16.0%,-2.6,?,16.4µM*,?
CCc1cccc(NS(=O)(=O)c2cc(-c3cnc(C)o3)ccc2OC)c1,3.8%,-23.1%,·,-36.8%,?,?
COCc1ccc(CN2CCOc3ccc(C4=CCCCC4)cc3C2)o1,·,·,·,·,2.6%[9.04 µM],?
CCc1c2c(nc3ccc4c(c13)OCCO4)-c1nc3ccccc3c(=O)n1C2,2.6%,-30.7%,·,1.9%,·,·
O=C(NCCO)c1cc2c([nH]c3ccccc32)c(-c2ccccc2)n1,·,-22.2%,?,0.5%,?,16.4µM*
Cc1ccc(NC(=O)COc2cccc3ccc(C)nc23)c(Br)c1,-2.7%,-50.6%,0.5,?,?,23.1µM*
CCCN(CCC)CCCNC(=O)C1CCCN(Cc2nc(-c3ccc(Cl)cc3)oc2C)C1 (configuration not stated),0.0%,-30.2%,·,?,11.6µM*,9.2µM*
Cc1ccc(-c2nc3cnccn3c2Nc2ccccc2)o1,4.9%,-0.1%,35.7,-18.1%,20.6µM*,20.6µM*
COc1ccc(OCc2cc(=O)[nH]c3ccccc23)cc1,·,-10.7%,-10.7,-4.2%,-16.7%,-24.9%
O=C(C1=C[C@H](c2csc3ccccc23)C[C@H](OCCCCO)O1)N1CCN(Cc2ccccc2)CC1,0.0%,-29.7%,-6.0,?,25.9µM*,?
C[C@@H]1CN([C@H](C)CO)C(=O)CCCn2cc(nn2)CO[C@H]1CN(C)S(=O)(=O)c1ccc(Oc2ccccc2)cc1,·,-19.0%,5.9,-0.5%,3.9%,-20.4%
O=C(OCc1ccccc1)c1cc(S(=O)(=O)N2CCCCC2)ccc1N1CCOCC1,-1.0%,8.6%,-6.8,-29.9%,?,?
O=C(O)CNC(=O)C1CCCN1C(=O)CNC(=O)OCc1ccccc1 (configuration not stated),·,4.1%,-3.3,14.8%,18.3%,2.4%
SMILES,TDP1 block,HepG2 viability,IL1B secr inh,TGFb SMAD3 inh,TDP1 cell CPT,DT40 TDP1 no CPT
O=C(c1ccc2c(c1)N(Cc1c(F)cccc1Cl)C(=O)c1ccccc1S2)N1CCCC1,4.7%,-27.5%,·,?,?,23.1µM*
COC(=O)c1c(SCC(=O)Nc2ccccc2C(F)(F)F)[nH]c2ccc(Cl)cc2c1=O,2.6%,3.7%,·,?,20.6µM*,29.1µM*
CN(C(=O)CSc1cn(CC(=O)N2CCCCCC2)c2ccccc12)c1ccccc1,-5.1%,-11.2%,·,?,?,18.4µM*
COc1ccc(OC)c(-c2cc(C(=O)NCCN3CCOCC3)no2)c1,0.9%,-41.1%,0.0,4.8%,-8.1%,-27.7%
COc1ccc(NC(=O)C2Cc3c(-c4cccc(C(C)=O)c4)ccnc3O2)cc1 (configuration not stated),·,-14.4%,-3.4,-12.5%,2.31µM*,2.91µM*
CC(NCc1ccc(S(N)(=O)=O)cc1)C(=O)N1c2ccccc2CC1C (configuration not stated),·,-1.8%,-0.2,-2.0%,3.4%,21.1%
CC(/C=C1\SC(=S)N(NC(=O)c2ccc(O)cc2)C1=O)=C\c1ccccc1,-2.7%,-16.1%,-75.7*,5.1%,-16.7%,4.1%
CC1CN(S(=O)(=O)c2cccc(C(=O)Nc3ccccc3N3CCCC3)c2)CC(C)O1 (configuration not stated),-5.7%,-12.1%,-1.6,-18.5%,?,11.6µM*
Cc1c(Br)c([N+](=O)[O-])nn1CCCC(=O)Nc1sc2c(c1C#N)CCC2,2.3%,32.1%,-10.9,27.2%,14.6µM*,16.4µM*
CCOc1ccc(Br)cc1C1=NN(C(C)=O)C(c2ccc([N+](=O)[O-])s2)O1 (configuration not stated),·,-98.9%,-26.1,12.6µM*,18.4µM*,8.2µM*
COc1cccc(NC(=S)N2CCCC2c2ccc(OC)c(OC)c2)c1 (configuration not stated),-5.4%,10.3%,-6.2,9.5%,-18.5%,29.1µM*
C[C@@H]1CN([C@H](C)CO)S(=O)(=O)c2ccc(Br)cc2O[C@@H]1CN(C)Cc1ccc(-c2ccccc2)cc1,·,-57.3%,-0.8,15.8µM*,?,16.4µM*
Cc1noc(C)c1CSc1nc2ccccc2[nH]1,4.1%,-9.4%,-1.7,8.4%,-7.3%,-3.6%
COc1ccc(NC(=O)Cn2cc(S(=O)(=O)c3ccccc3)c(=O)c3cc(C)ccc32)cc1Cl,6.4%,-1.5%,·,-20.8%,-4.4%,2.2%
CN(C)C(=O)CCc1ccc2c3c([nH]c2c1)[C@]1(C)[C@@H](C(=O)N2CCOCC2)C[C@H](CC(=O)NCCN2CCOCC2)C(=O)N1CC3,0.0%[56.1 µM],1.8%,4.1,9.9%,13.4%,1.6%
